IL-1B inflam inh – inhibitors of inflammasome signaling (IL-1 beta secretion). THP-1 LPS/ATP IL-1B secretion, AlphaLISA, 16 h; stronger effect = lower value. AID 743279. 4.7% of 360,000 active. activity change, % at 57.5 µM; in the data active = activity change below about -50%; inconclusive = mostly about -30% to -49%; also: % is scaled to controls: 0 for no effect and ±100 for the full control effect
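Secreted IL-1B measured by AlphaLISA bead assay after 16 h compound exposure of THP-1 cells; compounds (final up to 57.5 uM) added 1 h before LPS (250 ng/mL) and ATP (1.25 mM) stimulation; lower signal means less secretion.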
HepG2 tox – kills HepG2 cells in TGF-b inhibitor counter-screen | Potency, µM (series often up to 46.1 µM), without a hit: top-dose activity change, negative = cytotoxicity, most hits filed as cytotoxic | 0.76% of 410,000 active | HepG2 CAGA-GFP viability, ATP luminescence, 18 h; also: potency is read from the fitted curve at half-maximal effect
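CellTiter-Glo luminescence gave cytotoxicity after 18 hours at 37 degrees C. The cells were HepG2 CAGA-GFP in 1% FBS DMEM, stimulated with 500 pg/mL TGF-beta after compound addition. %Activity was normalised to no-cell wells (complete cell-killing) and DMSO (no toxicity), and curves were fitted and classified.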
TGFb inhibitor – blocks TGF-b signaling; 1.2% of 410,000 active; HepG2 CAGA-GFP TGF-b/SMAD3 reporter, GFP fluorescence, 18 h; TGF-beta stimulated, 500 pg/mL final; Potency, µM (series often up to 46.1 µM), inactives show top-dose activity, negative = inhibition, usual class: inhibitors; also: potency is read from the fitted curve at half-maximal effect; % is scaled to controls: 0 for no effect and ±100 for the full control effect; nearly all actives have a fitted effect of over 65% in size
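TGF-beta reporter screen: HEPG2 CAGA-GFP, 1% FBS, 500 pg/mL TGF-beta final, 18 h; per-cell GFP summed per well; curves fitted and categorized by class.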
DT40 TDP1 no CPT – qHTS for Inhibitors of human tyrosyl-DNA phosphodiesterase 1 (TDP1): qHTS in cells in absence of CPT | Potency, µM (top dose mostly 46.2 µM), inactives show at the highest dose activity change, negative = growth inhibition, most hits filed as inhibitors | 15% of 420,000 active | DT40 Tdp1-/- hTDP1 cells, no CPT, ATP luminescence, 48 h; also: potency is read from the fitted curve at half-maximal effect; % is scaled to controls: 0 for no effect and ±100 for the full control effect; nearly all actives have a fitted effect of over 55% in size
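Chicken DT40 Tdp1-/- cells stably complemented with human TDP1 were seeded at 400 cells/well with DMSO in place of 20 nM camptothecin. After compound pinning, cells grew at least 48 hr at 37 °C; viability read by CellTiter-Glo luminescence.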
TDP1 cell CPT – DT40-hTDP1 cell growth loss with CPT; Potency, µM (top dose mostly 46.2 µM), without a hit: at the top dose activity change, negative = growth inhibition, hits mostly inhibitors; AID 686979; 12% of 420,000 active; chicken DT40 Tdp1-/-;hTDP1 cells + 20 nM CPT, ATP luminescence, 48 h; also: potency is read from the fitted curve at half-maximal effect; % is scaled to controls: 0 for no effect and ±100 for the full control effect; nearly all actives have a fitted effect of over 55% in size
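Cell growth measured by CellTiter-Glo luminescence after a minimum 48 h, 37 C compound exposure with 20 nM CPT in Tdp1-knockout DT40 cells stably expressing hTDP1, seeded 400/well; qHTS titration format.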
TDP1 inh – TDP1 (human) enzyme inhibition. Q9NUW8. recombinant TDP1, AlphaScreen DNA substrate cleavage. Potency, µM (top dose mostly 130 µM), inactives show at the highest dose activity change, negative = inhibition, most hits filed as inhibitors. 0.28% of 350,000 active; also: potency is read from the fitted curve at half-maximal effect; % is scaled to controls: 0 for no effect and ±100 for the full control effect; nearly all actives have a fitted effect of over 40% in size
Target sequence (Q9NUW8 whole entry, looked up): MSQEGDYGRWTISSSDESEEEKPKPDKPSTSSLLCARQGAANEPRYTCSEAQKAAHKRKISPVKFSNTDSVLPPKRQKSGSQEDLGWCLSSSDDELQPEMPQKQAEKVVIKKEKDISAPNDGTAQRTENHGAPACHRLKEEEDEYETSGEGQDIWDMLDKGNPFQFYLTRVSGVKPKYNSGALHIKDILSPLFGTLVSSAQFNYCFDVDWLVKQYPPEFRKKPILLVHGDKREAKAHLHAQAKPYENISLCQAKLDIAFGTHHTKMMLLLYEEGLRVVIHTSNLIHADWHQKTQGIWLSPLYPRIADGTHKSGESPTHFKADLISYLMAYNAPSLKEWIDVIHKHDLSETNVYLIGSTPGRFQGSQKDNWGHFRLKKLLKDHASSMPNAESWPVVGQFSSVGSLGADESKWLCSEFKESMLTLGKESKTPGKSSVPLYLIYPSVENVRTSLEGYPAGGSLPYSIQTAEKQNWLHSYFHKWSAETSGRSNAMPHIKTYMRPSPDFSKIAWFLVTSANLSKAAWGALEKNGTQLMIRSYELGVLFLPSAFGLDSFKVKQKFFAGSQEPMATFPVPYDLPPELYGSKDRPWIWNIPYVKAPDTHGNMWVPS
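Enzyme-compound mixtures sat 15 min at room temperature, followed by a 5 min reaction with 15 nM final substrate and 10 min with AlphaScreen beads. Recombinant human Tdp1 was used at 1 nM final.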
Numbers without * were called inactive; ? = inconclusive; . = not tested or not shown; [ ] = another dose, or the depositor's remark. Shown are actives, neighbours in structure and some others; about 18% of the full set was active somewhere. Unless noted, calls follow the shape of the dose curve; as a rule, active = well fitted curve in the direction sought with a large enough effect; inconclusive = small, poorly fitted or top-dose-only effect, or another doubt; inactive = no such curve, though single readings can be large; an effect the other way counts as inactive or inconclusive.

SMILES	IL-1B inflam inh	HepG2 tox	TGFb inhibitor	DT40 TDP1 no CPT	TDP1 cell CPT	TDP1 inh
CCCCNc1nc(Nc2ccc(C)c(Cl)c2)c2cnn(C)c2n1	-66*	-79%	?	?	23µM*	.
Cc1ccc(C)c(N2CCN(C(=O)C3CCN(C(=O)c4cc5sccc5n4C)CC3)CC2)c1	.	-19%	10µM*	8.2µM*	9.2µM*	4%
C/C(=N\NC(=S)Nc1ccccc1C)C1Cc2ccccc2C(=O)O1 (configuration not stated)	1	15%	-28%	6.5µM*	?	5%
N#Cc1c(-c2ccccc2)nc(-c2ccccc2)nc1N1CCOCC1	?	-4%	9%	?	-17%	4%
Cc1ccc(N(CC(O)CN2CCCC2)S(=O)(=O)c2ccc(C)cc2)cc1 (configuration not stated)	-20	-6%	0%	-12%	-9%	6%
CCOC(=O)c1ccc(NC(=S)NC2CC(C)(C)NC(C)(C)C2)cc1	-2	11µM*	?	?	?	1%
CN(C(=O)CSc1nc2ccccc2c(=O)n1C)C1CCS(=O)(=O)C1 (configuration not stated)	38	14%	-2%	?	8%	1%
O=C(NNS(=O)(=O)c1ccc(Cl)cc1)c1cnn(-c2ccccc2)c1-n1cccc1	4	-12%	-26%	2.1µM*	1.5µM*	3%
O=C(Nc1ccccc1Cl)C1CCN(S(=O)(=O)c2cccc3nonc23)CC1	-18	-17%	-9%	0%	6%	9%
Cc1ccccc1-c1cncnc1N(C)Cc1ccco1	.	.	.	-12%	5%	22µM*
Cn1c(=O)c(=O)n(C)c2cc(N3CCCC3)c(NC(=O)c3ccccc3Cl)cc21	.	-5%	-7%	?	-6%	-2%[12.3 µM]
CC1(C(=O)NS(=O)(=O)c2cccc(Cl)c2)CCN1C(=O)CC1CC1 (configuration not stated)	12	-9%	1%	-12%	1%	.
CCOC(=O)C1=C(C)N=c2s/c(=C3/C(=O)Nc4ccccc43)c(=O)n2C1c1ccc(C)cc1 (configuration not stated)	60	-65%	0%	23µM*	26µM*	-5%
O=C(NCc1cc(F)cc2c1OCCO2)[C@H]1C[C@@H]1[C@H](NP(=O)(c1ccccc1)c1ccccc1)c1ccccc1	.	.	.	.	.	12%
Cc1ccc(S(=O)(=O)NCc2ccccc2)cc1C(=O)NCc1ccccn1	33	5%	6%	17%	1%	2%
COc1cc(OC)cc(C2=Cc3ccc(OC)cc3C(CC(C)=O)N2c2ccc(-c3cncnc3)cc2)c1 (configuration not stated)	-15	.	.	?	8.2µM*	.
Cn1c(=O)n(C)c2cc(NC(=O)CSc3nc4ccccc4c(=O)[nH]3)ccc21	54	2%	8%	-26%	-16%	3%[0.0935 µM]
O=C(CCCc1ccccc1)Nc1ccnn1C1CCN(Cc2ccccc2F)CC1	-19	-3%	-3%	21µM*	23µM*	3%
COCCN(CCOC)c1nc(-c2ccc(Cl)cc2)nc2ccccc12	34	-39%	?	13µM*	18µM*	.
N#Cc1sc2nc(-c3ccccc3)cc(-c3ccco3)c2c1N	-9	-38%	-23%	?	18µM*	-8%
COc1cc(C(=O)OCC(=O)NCc2ccco2)cc(OC)c1OC	-67*	3%	-2%	-18%	1%	-1%
O=C(NCCCN1CCCC1=O)c1cc(-c2cccnc2)nc2ccc(Cl)cc12	25	-8%	5%	-29%	?	2%
Cc1cccc(S(=O)(=O)N[C@@H]2CC[C@@H](CCNS(=O)(=O)c3ccccc3F)O[C@@H]2CO)c1	11	.	.	-29%	?	.
S=C1NC2=C(CCC/C2=C\c2ccc(Cl)cc2)C(c2ccc(Cl)cc2)N1 (configuration not stated)	-26	9%	18µM*	23µM*	?	4%
